Assay outcomes (PubChem)
Shown are actives, neighbours in structure and some others; about 3.1% of the full set was active somewhere.
CASP6 VEID inh: caspase-6 (human) enzyme inhibition | purified caspase-6, Z-VEID-R110 cleavage fluorescence | actives 0.53% (n = 350,000) | AID 686996 | P55212 | inhibition, % at 12.5 µM;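 active means mean inhibition across replicates at least about 35%, with every replicate also reaching that limit, limit read from the data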;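 further: 0% = median of neutral control wells and 100% = no fluorescence left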
Target sequence (P55212 24-179 limits assumed): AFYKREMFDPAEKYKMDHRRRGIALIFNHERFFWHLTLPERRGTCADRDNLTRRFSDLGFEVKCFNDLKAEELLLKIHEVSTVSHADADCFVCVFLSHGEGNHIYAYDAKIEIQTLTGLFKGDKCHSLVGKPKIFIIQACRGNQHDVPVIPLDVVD
Target sequence (P55212 194-293 limits assumed): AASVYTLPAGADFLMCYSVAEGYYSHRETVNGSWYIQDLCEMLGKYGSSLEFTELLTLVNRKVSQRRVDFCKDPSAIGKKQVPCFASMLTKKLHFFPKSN
ERAP1 HTS inh: ERAP1 (human) enzyme inhibition; AID 652197; inhibition, % at 10.7 µM; recombinant ERAP1, Leu-AMC fluorescence, 60 min; actives 0.15% (n = 340,000); Q9NZ08;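 active means mean replicate inhibition of at least 30%, or all replicates individually reaching that 30% level; inactive means mean below 30% and not every replicate reaching it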;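 further: 0% = neutral control wells and 100% = L-leucinethiol positive control wells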
SIRT5 inh: sirtuin-5 (human) deacylase inhibition; Q9NXA8; Purified SirT5, succinyl-peptide AMC, trypsin-coupled fluorescence; inhibition, % at 15 µM; actives 1.1% (n = 330,000); AID 652115; in the data active means inhibition above about 15%
Target sequence (Q9NXA8 whole entry, looked up): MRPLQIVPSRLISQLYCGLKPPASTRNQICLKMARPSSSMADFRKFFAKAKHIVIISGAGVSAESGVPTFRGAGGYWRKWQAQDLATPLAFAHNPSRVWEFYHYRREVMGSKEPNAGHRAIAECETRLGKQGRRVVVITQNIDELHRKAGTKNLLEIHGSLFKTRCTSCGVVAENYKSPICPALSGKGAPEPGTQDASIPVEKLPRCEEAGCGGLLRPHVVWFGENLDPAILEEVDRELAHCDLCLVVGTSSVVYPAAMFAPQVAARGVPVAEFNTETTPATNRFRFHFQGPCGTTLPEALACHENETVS
FGF22 binding: FGF22 (human) thermal shift binding; Q9HCT0; recombinant FGF22 thermal shift, SYPRO orange fluorescence; percent of sucrose octasulfate shift, DMSO zero; activity (Tm shift, normalised), % at 9.99 µM; actives 1.5% (n = 340,000);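 active means mean Tm shift, scaled 0 neutral to 100 positive control, at about 1.3% or above, every replicate too, limit read from the data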
Numbers without * were called inactive; / = not tested or not shown.

SMILES	CASP6 VEID inh	ERAP1 HTS inh	SIRT5 inh	FGF22 binding
CC1(C)CC(NC(=S)NC2CC2)CC(C)(C)N1	2	-1	0	43*
O=C(NCC1CCCO1)C1CCN(C2CCN(Cc3ccco3)CC2)CC1 (stereo not given)	-7	-5	0	44*
Cc1cc(C(=O)Nc2ccc3c(c2)C(=O)N(C)[C@H]2CC[C@@H](CC(=O)NCc4ccc(-c5ccccc5)cc4)O[C@H]2CO3)no1	0	3	9	0
C[C@H](CO)N1C[C@H](C)[C@@H](CN(C)Cc2ccc(-c3ccccc3)cc2)Oc2ccc(NS(=O)(=O)c3cccs3)cc2CC1=O	1	-1	18*	0
COc1ccc2nc(C)cc(NCCN3CCOCC3)c2c1	-7	3	0	0
Cc1ccccc1CSCc1nc2ccccc2[nH]1	1	0	-2	0
O=c1[nH]c(=O)n(-c2ccc(F)cc2)c2c1C(C(F)(F)F)(C(F)(F)F)N=C(c1ccc(F)cc1)N2	-1	1	2	1.9*
COc1ccc2c3c(n(C)c2c1)[C@@H](CO)N(C(=O)C1CCC1)CC31CCN(C)CC1	-5	0	-4	0
O=C(C[C@H]1C=C[C@@H](NC(=O)c2ccccn2)[C@@H](CO)O1)NCc1cc(F)cc(F)c1	2	/	-2	0
COc1ccc(-c2c(C)n([O-])c3c([n+]2=O)CCCCC3)cc1OC	3	5	-2	43*
O=S(=O)([N-]c1nc2ccccc2nc1-[n+]1ccccc1)c1ccc(F)cc1	2	5	2	45*
C[C@H](CO)N1C[C@H](C)[C@@H](CN(C)Cc2ccncc2)OCc2ccccc2-c2ccccc2C1=O	-2	-1	-1	0
CN1CC(=O)N2Cc3[nH]c4ccccc4c3C[C@H]2C1=O	45*	-1	-1	0
COCC(=O)Nc1ccc2c(c1)C(=O)N(C)[C@H]1CC[C@H](CC(=O)Nc3ccccc3)O[C@@H]1CO2	4	-1	-1	0
COc1ccc(-c2csc(NC(=O)c3ccc(OCC(=O)N4CCOCC4)c(OC)c3)n2)cc1OC	5	-5	-1	44*
Cc1cccc(C)c1NC(=O)CN(C)C(=O)c1ccccc1SCC(=O)N1CCCC1	-184	-1	16*	0
CCOc1cccc(CN2CCCC(N3CCN(c4cccc(Cl)c4)CC3)C2)c1O (stereo not given)	2	-1	69*	0
CCOc1ccc(CCN2C(=O)C(=O)N([C@@H](Cc3ccccc3)CN3CCC[C@H]3CN3C(=O)C(=O)NC[C@@H]3Cc3ccc(O)cc3)C[C@@H]2CC(C)C)cc1	3	1	-2	0
CCNC(=O)C[C@H]1CC[C@@H]2[C@H](COc3ccc(NC(=O)C4CCOCC4)cc3C(=O)N2C)O1	-1	-3	1	0
CCNC(=O)C[C@H]1CC[C@H]2[C@@H](COC[C@@H](O)CN2C(=O)C2CC2)O1	1	4	-6	0
Cc1cc(OCC(O)CNC(C)(C)C)ccc1Cl (stereo not given)	1	1	21*	0
C[C@@H]1CN([C@H](C)CO)C(=O)c2cc(NS(C)(=O)=O)ccc2O[C@@H](C)CCCCO[C@H]1CN(C)S(=O)(=O)c1ccc(F)cc1	-3	1	3	0
COc1ccc(C(=O)OCC(=O)Nc2sccc2C(N)=O)cc1OC	1	0	1	0
CCCCC(=O)c1ccc(O)cc1	0	7	1	0
O=C(OCC(=O)N1CCC(Cc2ccccc2)CC1)c1ccccc1O	-3	-1	/	43*
SMILES	CASP6 VEID inh	ERAP1 HTS inh	SIRT5 inh	FGF22 binding
O=C(N=Nc1c(O)[nH]c2ccc([N+](=O)[O-])cc12)c1cc(-c2ccccc2Cl)nc2ccccc12	1	3	23*	0
COC(=O)c1ccc(-c2noc(CN3CCCC(CNC(C)=O)C3)n2)cc1 (stereo not given)	-8	3	35*	0
C[C@@H](NC(=O)C[C@@H]1C[C@H]2c3cc(NC(=O)c4cccnc4)ccc3O[C@H]2[C@H](CO)O1)c1ccccc1	-2	1	0	0
COc1ccccc1CNC(=O)C[C@H]1CC[C@@H](NC(=O)CC2CC2)[C@@H](CO)O1	-1	2	-1	-1
CC(C)NC(=O)N1[C@H](CO)[C@@H]2c3ccccc3N(C(=O)C3CC3)C[C@@H]21	-6	-2	1	0
CCOc1ccccc1NC(=O)COC(=O)CC(C)(C)CC1=NS(=O)(=O)c2ccccc2N1	-1	-3	18*	0
COc1cc2c(cc1OC)C(C)N(C(=O)c1sccc1C)CC2 (stereo not given)	-1	-1	5	0
Cc1ccc(CSc2nnc(C)c(=O)[nH]2)cc1	1	0	0	43*
CCOc1ccccc1NC(=O)CN1c2cccc3cccc(c23)S1(=O)=O	5	4	19*	0
Cc1ccc(S(=O)(=O)n2c(C)nc3ccccc32)cc1	41*	-1	0	0
CC1=C(c2ccccc2)[N+](=O)C2(CCCCC2)N1[O-]	-3	-3	3	43*
CCCCCCc1ccc(OCC(=O)OC)cc1OCC(=O)OC	0	2	23*	0
CCOc1ccccc1Cn1c(=O)sc2ccccc21	-1	-5	0	43*
C/C(=N\NC(=O)c1ccc(N)cc1)C1CC1	-7	0	1	0
O=C(CC(c1ccco1)S(=O)(=O)c1ccccc1)c1ccccc1 (stereo not given)	0	3	20*	0
C[C@@H]1CN([C@H](C)CO)C(=O)Cc2cc(NS(C)(=O)=O)ccc2O[C@H]1CN(C)C(=O)Nc1cccc2ccccc12	0	-4	2	0
Cc1cnc(C=NNC(N)=S)c2cccc(N)c12	66*	4	0	0
C[C@@H]1CN([C@@H](C)CO)C(=O)Cc2cc(NS(=O)(=O)c3ccc(F)cc3)ccc2O[C@@H]1CN(C)S(C)(=O)=O	-2	2	/	0
CCOC(=O)c1ccc2[nH]c3c(c2c1)CCCC3O (stereo not given)	1	0	-3	0
Cc1cccc(CNC(=O)Cn2ccc3cc(S(=O)(=O)N4CCCC4)ccc32)c1	0	2	16*	0
C[C@H](CO)N1C[C@H](C)[C@@H](CN(C)C(=O)NC2CCCC2)Oc2cc(C#Cc3ccc(F)cc3)ccc2S1(=O)=O	0	-5	2	-1
COc1ccc(S(=O)(=O)N(C)C[C@H]2OCCCC[C@H](C)Oc3ccc(NC(=O)Nc4ccc(C(F)(F)F)cc4)cc3C(=O)N([C@@H](C)CO)C[C@H]2C)cc1	-1	-3	-11	1
Cc1noc(C)c1S(=O)(=O)Nc1ccc2c(c1)C(=O)N([C@H](C)CO)C[C@H](C)[C@@H](CN(C)S(=O)(=O)c1ccc(Cl)cc1)O2	-1	2	1	1
Cc1noc2ncnc(Oc3ccc(Cl)cc3Cl)c12	-4	-2	-4	44*
COc1ccc(NC(=O)NCCN2CCN(c3cc(OC)ccc3OC)CC2)cc1	-4	1	28*	0
COC(=O)c1ccc(-c2ccc(C(c3c(C)[nH][nH]c3=O)c3c(C)[nH][nH]c3=O)o2)cc1	40*	1	5	/
